Drawing on PubChem BioAssay AID1456 (Vanderbilt High Throughput Screening Facility, 2008), this text covers B-score of Tl+ flux slope (higher = more flux/activation; lower = inhibition) for 93 compounds.

SMILES strings stand for the structures. Out of some 190,000 compounds screened, about 4,100 (2.2%) were called active.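 How the source made its calls: active means thallium flux slope and its plate-corrected score both differing from the plate sample mean at a set confidence after two filtering rounds, in either direction; inactive means the rest.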 The list comes from a sample in which actives are over-represented; it also holds similar structures and randomly drawn compounds.

For the test, the target named is Solute carrier family 12 member 5 (Homo sapiens) (UniProt Q9H2X9). As to the kind of experiment: modulation of human KCC2 ion transport – cell-based, HEK293 KCC2, FluoZin-2 fluorescence, MLSMR, primary screen (AID 1456).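 Further: slope of fluorescence scaled to starting intensity during 10 to 20 s after thallium.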 Conditions: KCC2 cells, thallium flux FluoZin-2 fluorescence; at 10 µM.
Sequence of Solute carrier family 12 member 5 (Homo sapiens) (Q9H2X9 whole entry, looked up): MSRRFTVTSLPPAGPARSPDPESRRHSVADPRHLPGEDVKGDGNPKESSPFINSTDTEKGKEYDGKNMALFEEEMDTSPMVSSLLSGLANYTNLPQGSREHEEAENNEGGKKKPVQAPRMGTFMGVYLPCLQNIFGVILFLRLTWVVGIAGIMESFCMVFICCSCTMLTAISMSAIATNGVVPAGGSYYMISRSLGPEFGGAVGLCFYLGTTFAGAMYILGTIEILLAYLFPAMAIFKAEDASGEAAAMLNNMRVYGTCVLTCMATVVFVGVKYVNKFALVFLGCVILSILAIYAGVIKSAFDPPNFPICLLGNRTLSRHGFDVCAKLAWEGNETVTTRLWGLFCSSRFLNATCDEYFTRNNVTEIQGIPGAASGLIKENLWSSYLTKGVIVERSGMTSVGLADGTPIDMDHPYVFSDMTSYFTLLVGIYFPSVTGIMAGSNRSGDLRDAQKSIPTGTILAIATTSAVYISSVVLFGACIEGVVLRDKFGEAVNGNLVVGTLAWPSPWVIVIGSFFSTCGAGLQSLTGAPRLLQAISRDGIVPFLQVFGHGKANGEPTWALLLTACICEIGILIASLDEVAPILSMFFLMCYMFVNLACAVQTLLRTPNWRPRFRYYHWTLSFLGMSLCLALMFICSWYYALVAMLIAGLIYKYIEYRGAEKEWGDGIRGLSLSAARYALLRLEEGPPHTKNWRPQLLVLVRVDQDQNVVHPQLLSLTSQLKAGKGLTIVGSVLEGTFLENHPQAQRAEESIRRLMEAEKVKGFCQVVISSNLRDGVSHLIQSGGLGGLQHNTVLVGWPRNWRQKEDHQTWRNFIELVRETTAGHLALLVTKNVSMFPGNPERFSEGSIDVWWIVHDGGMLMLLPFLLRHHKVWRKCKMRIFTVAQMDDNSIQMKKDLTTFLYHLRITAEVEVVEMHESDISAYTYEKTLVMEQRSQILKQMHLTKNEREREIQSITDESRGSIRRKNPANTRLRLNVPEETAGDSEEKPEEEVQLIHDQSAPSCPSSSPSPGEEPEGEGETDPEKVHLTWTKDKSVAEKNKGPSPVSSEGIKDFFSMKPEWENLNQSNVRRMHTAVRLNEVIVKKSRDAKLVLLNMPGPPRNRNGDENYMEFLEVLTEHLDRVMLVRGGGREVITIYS
`CC(=O)N/C(=C\c1ccc(F)cc1)C(=O)NC(Cc1ccccc1)C(=O)O` (stereo not drawn): the B-score of Tl+ flux slope (higher = more flux/activation; lower = inhibition) is 0.0184 (inactive).
For `CCc1ccccc1NC(=O)CSc1nnc(CCNC(=O)OC(C)(C)C)o1` the value was -1.55 (inactive); for `CCN(CC)S(=O)(=O)c1cccc(C(=O)Nc2ccccc2)c1`, 0.179 (inactive).
Turning to `Clc1ccc2nc(-c3ccccc3)nc(C(Cl)Cl)c2c1`, the B-score of Tl+ flux slope (higher = more flux/activation; lower = inhibition) is 0.642 (inactive).
Take `CCOc1c(Nc2cccc(Cl)c2)c(=O)c1=O`: the B-score of Tl+ flux slope (higher = more flux/activation; lower = inhibition) was -0.192 (inactive).
For the compound `O=C1N(c2ccccc2)C(=Nc2ccccc2)SC12CC2`, the B-score of Tl+ flux slope (higher = more flux/activation; lower = inhibition) is -0.447 (inactive).
On to `O=C(COC(=O)c1ccccc1C(=O)c1ccccc1)c1ccco1`, for which the B-score of Tl+ flux slope (higher = more flux/activation; lower = inhibition) was -0.42 (inactive).
For `CC(C)(C)c1cc(C(=O)NN)n(Cc2ccc(Cl)cc2Cl)n1`, the B-score of Tl+ flux slope (higher = more flux/activation; lower = inhibition) was -0.315 (inactive).
Turning to `CSc1ccc(CCNC(=O)C2CCN(c3nnc(-n4cccc4)s3)CC2)cc1`, the B-score of Tl+ flux slope (higher = more flux/activation; lower = inhibition) is 0.348 (inactive).
Take `CCn1c(SCC(=O)Nc2sc(C)c(C)c2C#N)nnc1C1CC1`: the B-score of Tl+ flux slope (higher = more flux/activation; lower = inhibition) is 0.253 (inactive).
For `COc1ccccc1-n1cn[nH]c1=S` the value was 0.0347 (inactive); for `Cc1nc(SCc2ccc(F)cc2)c([N+](=O)[O-])[nH]1`, -4.77 (active); for `Cc1cc([N+](=O)[O-])nn1Cc1ccc(F)cc1`, -0.826 (inactive).
For `Cc1ccc(N2C(=O)C(CC(=O)Nc3cccc(F)c3)N(CCc3ccncc3)C2=O)cc1` (stereo not drawn) the value was 1.48 (inactive); for `O=C(Nc1ccc2nccnc2c1)c1ccco1`, 0.0364 (inactive).
Regarding `COc1ccc(NC(=O)N2CCC(Cc3ccccc3)CC2)cc1`, the B-score of Tl+ flux slope (higher = more flux/activation; lower = inhibition) is -5.5 (active).
In the case of `COc1ccc(Cn2c(O)c(/C=C3/C=CC=N3)c(=O)[nH]c2=O)cc1`, the B-score of Tl+ flux slope (higher = more flux/activation; lower = inhibition) is -0.723 (inactive).
In the case of `O=C(CCn1nnc2ccccc2c1=O)N[C@@H](Cc1c[nH]c2ccccc12)C(=O)O`, the B-score of Tl+ flux slope (higher = more flux/activation; lower = inhibition) was 0.807 (inactive).
For `COc1ccc(Cl)cc1CSc1ncn[nH]1` the value was -1.03 (inactive).
Consider `CCn1c(-c2ccncc2)n[nH]c1=S`, for which the B-score of Tl+ flux slope (higher = more flux/activation; lower = inhibition) was -0.798 (inactive).
For `Cc1ccc(OC(=O)c2cc3ccccc3o2)cc1`, the B-score of Tl+ flux slope (higher = more flux/activation; lower = inhibition) was 0.278 (inactive).
In the case of `CN(C)c1ccc(/C=C2\NC(=S)N(Cc3ccccc3)C2=O)cc1`, the B-score of Tl+ flux slope (higher = more flux/activation; lower = inhibition) was 2.56 (inactive).
For `Cc1nnc(C)c2c(C)n(N)c(C)c12` the value was 0.198 (inactive); for `Cc1cc(C(=O)N/N=C/c2ccc(N3CCOCC3)cc2)c(C)o1`, -0.588 (inactive); for `O=C1/C(=C\c2ccsc2)NC(=S)N1c1ccccc1`, 11.5 (active).
As to `CC(C)n1c(O)c(N=Nc2ccccn2)c2ccccc21`, the B-score of Tl+ flux slope (higher = more flux/activation; lower = inhibition) was 5.67 (active).
With `O=C(c1cccc(C(=O)N2CCc3ccccc32)n1)N1CCc2ccccc21` the figure was 0.134 (inactive); with `O=C(CSc1nnnn1-c1ccc(O)cc1)N1N=C(c2ccc3ccccc3c2)CC1c1ccccc1` (stereo not drawn), 0.186 (inactive).
With `CCCc1ccc(C(=O)[C@@H]2[C@@H](C(C)=O)N3c4ccc(F)cc4C=C[C@@H]3[C@@]23C(=O)Nc2ccccc23)cc1` the figure was 0.383 (inactive).
With `O=C(O)CSCc1nc2ccccc2s1` the figure was 0.175 (inactive); with `Cn1c(CCCOc2ccc(Cl)cc2Cl)n[nH]c1=S`, -7.28 (active); with `COc1ccc(NC(=S)Nc2ccccc2Cl)cn1`, 0.811 (inactive).
`Cc1ccccc1-c1n[nH]c(=S)n1/N=C/c1ccc(-c2ccccc2Br)o1`: the B-score of Tl+ flux slope (higher = more flux/activation; lower = inhibition) was 5.28 (active).
For `O=C(Nc1cccc(C(F)(F)F)c1)c1ccc(N2CCNCC2)c([N+](=O)[O-])c1` the value was 1.31 (inactive); for `Cc1ccc(NC(=S)NC(=O)c2ccc(-c3ccccc3)cc2)c(C)c1`, 1.26 (inactive); for `COc1ccc(/C=C(/CC(=O)Nc2ccc(C)cc2)c2nc3ccccc3s2)cc1`, -0.666 (inactive).
As to `COc1cc(/C=N/n2c(C)n[nH]c2=S)ccc1OCc1ccccc1`, the B-score of Tl+ flux slope (higher = more flux/activation; lower = inhibition) is 0.899 (inactive).
For `Cc1ccc(NC(=S)NC(=O)c2ccc(-c3ccccc3)cc2)cc1` the value was 1.16 (inactive); for `O=C(N/N=C/c1ccc(Br)o1)c1cncc(Br)c1`, 7.4 (active); for `O=C(Nc1cccc(S(=O)(=O)NC2=NCCC2)c1)C1CCCCC1`, 0.665 (inactive).
For `CC(=O)N(OCc1ccc(OC(C)C)c(Cl)c1)C(C)=O` the value was 0.219 (inactive); for `COC(=O)C1=C(C)NC(=O)/C1=C/c1ccc(CNS(=O)(=O)c2ccc(C)cc2)o1`, -0.17 (inactive); for `CCOC(=O)c1cccnc1NC(=O)c1ccncc1`, 0.477 (inactive).
With `COc1ccc2[nH]c(=O)c(CNc3ccc(C)c(C)c3)cc2c1`, the B-score of Tl+ flux slope (higher = more flux/activation; lower = inhibition) was 0.158 (inactive).
As to `O=C(Nc1ccccc1)Nc1ccc(C(F)(F)F)cn1`, the B-score of Tl+ flux slope (higher = more flux/activation; lower = inhibition) is 0.765 (inactive).
For `Cc1nn(-c2ccccc2)c2sc(C(=O)N(Cc3ccco3)C(C)C(=O)NC(C)(C)C)cc12` (stereo not drawn) the value was 8.53 (active); for `Nn1c(SCc2ccccc2)nnc1C1CCCCC1`, 0.0386 (inactive).
For `COc1cccc(CC(=O)Nc2ccc(-c3csc(C)n3)cc2)c1`, the B-score of Tl+ flux slope (higher = more flux/activation; lower = inhibition) is -1.35 (inactive).
Turning to `COc1cc(OC)cc(C(=O)NCCSCc2ccco2)c1`, the B-score of Tl+ flux slope (higher = more flux/activation; lower = inhibition) is 2.23 (active).
For `CC(=O)c1sc(NC(=O)c2cccc3ccccc23)nc1C` the value was 3.04 (inactive); for `O=C(CSc1nnc(-c2c[nH]c3ccccc23)o1)c1ccccc1`, 0.154 (inactive); for `O=C(CN1CCCC1)N1CCN(c2ccccc2)CC1`, 0.962 (inactive).
With `Clc1cccc(N=C2NN=C(c3ccc4c(c3)OCCO4)CS2)c1` the figure was 1.95 (inactive); with `O=C(c1cc(-c2cccc(O)c2)on1)N1CCc2ccccc2C1`, -2.87 (inactive).
On to `C/C(=N/NC(=S)Nc1ccccc1)c1ccc2c(c1)OCO2`, for which the B-score of Tl+ flux slope (higher = more flux/activation; lower = inhibition) was 17.1 (active).
`N#Cc1nc(-c2ccc(OCc3ccccc3)cc2)oc1NCCCN1CCOCC1`: the B-score of Tl+ flux slope (higher = more flux/activation; lower = inhibition) is 0.37 (inactive).
With `NNC(=O)c1ccc(COCC(F)(F)C(F)F)cc1` the figure was 0.0302 (inactive); with `COc1cc(C(=O)Nc2nccs2)cc(OC)c1OC`, 0.128 (inactive); with `CC(C)(C)c1ccc(C(=O)NCC(=O)OCN2C(=O)c3ccccc3C2=O)cc1`, 2.84 (active).
Turning to `COc1ccc(-n2c(=S)[nH]c3sc4c(c3c2=O)CCc2ccccc2-4)cc1`, the B-score of Tl+ flux slope (higher = more flux/activation; lower = inhibition) was 11.6 (active).
For `CC1(C)C=C2[C@H]3CC[C@@H]4[C@@]5(C)CCC(=O)C(C)(C)[C@@H]5CC[C@@]4(C)[C@]3(C)CC[C@@]2(C(=O)O)CC1` the value was 5.9 (active).
On to `CC(CNS(=O)(=O)c1ccc(Br)cc1)CN(C)C` (stereo not drawn), for which the B-score of Tl+ flux slope (higher = more flux/activation; lower = inhibition) is 0.781 (inactive).
For `C/C(=N\Nc1cccc(C(=O)O)c1)c1ccc2c(c1)Nc1ccccc1S2` the value was -3.29 (inactive).
For `Cc1cc(Nc2ccc(N3CCOCC3)cc2)c2cccc(C)c2n1` the value was -2.79 (inactive); for `CCn1c(SCC(=O)c2ccc3ccccc3c2)nnc1-c1cccs1`, -5.11 (active); for `Cc1c(C(=O)NC(=S)NCc2cccnc2)oc2ccccc12`, 13.6 (active).
With `Cc1c(NC(=O)c2cccnc2)c(=O)n(-c2ccccc2)n1C` the figure was 0.0888 (inactive); with `COC(=O)Cn1c(O)c(N=NC(=O)OC)c2ccccc21`, 1.85 (inactive); with `Cc1ccc(NS(=O)(=O)c2ccc(N/N=C/c3ccccc3OCC(=O)O)c([N+](=O)[O-])c2)c(C)c1`, -0.087 (inactive).
Regarding `COc1ccc(NC(=O)C2=C(C)NC(=O)NC2c2ccccc2[N+](=O)[O-])cc1` (stereo not drawn), the B-score of Tl+ flux slope (higher = more flux/activation; lower = inhibition) is -1.15 (inactive).
For `CCOC(=O)c1ccccc1N1C(=O)C2Sc3[nH]c(=O)sc3C(/C=C/c3ccccc3)C2C1=O` (stereo not drawn), the B-score of Tl+ flux slope (higher = more flux/activation; lower = inhibition) is -6.82 (active).
With `CC(C)c1ccc(NC(=S)NNc2ccc(Cl)c(C(=O)O)c2)cc1` the figure was 0.393 (inactive); with `CN(C)S(=O)(=O)c1cccc(NC(=O)COC(=O)c2cc(=O)[nH]c(=O)[nH]2)c1`, -0.0283 (inactive).
For the compound `Cc1nnc2n1N=C(c1ccc3c(c1)NC(=O)CO3)CS2`, the B-score of Tl+ flux slope (higher = more flux/activation; lower = inhibition) is -0.931 (inactive).
On to `CN(C)S(=O)(=O)c1ccc(Cl)c(NC(=O)COC(=O)CC(NC(N)=O)c2ccc(Cl)cc2)c1` (stereo not drawn), for which the B-score of Tl+ flux slope (higher = more flux/activation; lower = inhibition) is -0.372 (inactive).
Take `COC(=O)c1c(C)oc(C)c1S(=O)(=O)NCc1ccc(Cl)cc1`: the B-score of Tl+ flux slope (higher = more flux/activation; lower = inhibition) is -0.208 (inactive).
With `O=C(N/N=C/c1coc2ccccc2c1=O)c1cc2ccccc2o1`, the B-score of Tl+ flux slope (higher = more flux/activation; lower = inhibition) is 5.52 (active).
In the case of `O=[N+]([O-])C(=c1ccc2c(c1)N1C3=C(CCCC3)CC3CCCCC31N=2)[N+](=O)[O-]` (stereo not drawn), the B-score of Tl+ flux slope (higher = more flux/activation; lower = inhibition) is -0.0507 (inactive).
With `O=C(CCl)N(Cc1cccc([N+](=O)[O-])c1)c1cccc(Cl)c1` the figure was -0.452 (inactive); with `Cc1oc(-c2ccccc2F)nc1CS(=O)(=O)CC(=O)NCCCN(C)C1CCCCC1`, -0.282 (inactive); with `CC(=O)Nc1cccc(C(=O)Nc2nc(C)cs2)c1`, -0.0712 (inactive).
For `COCCNc1nc(-n2nc(C)cc2C)nc2sc3c(c12)CCCC3` the value was -4.01 (active); for `CCOC(=O)C1=C(C)NC(=O)N(C(C)=O)C1c1ccc(Cl)cc1` (stereo not drawn), -1.98 (inactive); for `O=C1c2cccc3c([N+](=O)[O-])ccc(c23)C(=O)N1CC1CCCO1` (stereo not drawn), -3.38 (inactive).
For `Cc1cc(Nc2ccc(Cl)cc2)nc(N2CCOCC2)n1` the value was -1.05 (inactive).
On to `S=c1nccc(-c2cc(Cl)sc2Cl)[nH]1`, for which the B-score of Tl+ flux slope (higher = more flux/activation; lower = inhibition) is 7.16 (active).
With `Cc1ccc(C(=O)Nc2nc(N)n(-c3ccccc3)n2)cc1` the figure was 0.00295 (inactive); with `COC(=O)CSc1nc(C2CC2)nc2ccccc12`, -0.171 (inactive).
With `CSc1nc2sc3c(c2c(=O)[nH]1)CCc1ccccc1-3` the figure was 0.526 (inactive).
Take `O=C(Nc1cc(Cl)cc(Cl)c1)C(NCCCO)c1ccccc1` (stereo not drawn): the B-score of Tl+ flux slope (higher = more flux/activation; lower = inhibition) was -0.607 (inactive).
With `Cc1ccc(N2C(=O)CN=C2Nc2nc(C)cc(C)n2)cc1` the figure was 0.73 (inactive); with `C#CCNC(=O)C1=C[C@@H](c2ccccc2)[C@H](CCCO)[C@@H](OCC)O1`, 0.698 (inactive); with `CCCCn1c(SCC(=O)NCC2CCCO2)nc2ccc(N3CCOCC3)cc2c1=O` (stereo not drawn), 7.18 (active).
